Results from PubChem BioAssay AID504604 (National Center for Advancing Translational Sciences (NCATS), 2011).
Where “and” joins values, the source holds several entries; their conditions need not be identical. Equal entries are not always repeated. Calls of active or inactive are those of the source. Calls follow the shape of the dose curve; as a rule, active = well fitted inhibition curve with a large enough effect; inconclusive = small, poorly fitted or top-dose-only effect; inactive = flat fitted curve, though single readings scatter.

Assay: Quantitative high throughput screen to test activity of anti-malarial compounds in the Dd2 strain of Plasmodium Falciparum
Settings: P. falciparum Dd2 in RBCs, SYBR Green growth, 72 h
Text: NIH Molecular Libraries Probe Production Network [MLPCN] NIH Chemical Genomics Center [NCGC] MLPCN Grant: R21 NS059500 Assay Provider: David Fidock and Eric Ekland, Columbia University The goal of this screen is to measure the ability of a set of anti-malarial compounds to inhibit the Dd2 strain of P. falciparum. These compounds have been screened in a delayed death phenotype assay and have been identified as inhibitors of the delated death phenotype, by inhibiting the development of the apicoplast in the malarial parasite Plasmodium falciparum (described below) The biochemical processes that make this organelle essential for erythrocytic stage parasites are not well understood. However, antibiotics, such as azithromycin and tetracycline, which target the apicoplast translational machinery, have a potent antimalarial effect. […] We have developed a cell-based assay that measures parasite growth based on the expression of an integrated copy of a firefly luciferase reporter. To detect small molecules that cause this 'delayed death' phenotype, erythrocytes infected with the luciferase-expressing parasites were incubated with compounds for either one or two generations, corresponding to 48 and 96 hours, respectively. Compounds that inhibit parasite growth in the second generation, but not the first, should be enriched in antimalarials that target the apicoplast. Growth inhibition is detected by a decrease in luciferase activity
3 ul culture medium was dispensed into black clear-bottom plates (aurora) with multidrop Combi followed by a pin-transfer of […] compounds and positive control into assay plates. (Controls: 1 mM Artemisinin 1:2 dilution in duplicate Multi-Drop dispense of P. falciparum infected RBCs (0.3% parasitemia, 2.5% hematocrit final concentration) followed by 72 hr incubation (37C, 5% CO2). Multi-drop dispense 2 ul 10 X SYBR Green lysis buffer ([…] Tris-HCl, 10 mM EDTA, 0.16% saponin (w/v), 1.6% Triton-X (v/v), 10 x SYBR Green I supplied as 10,000 x final concentration by Invitrogen) into assay plates. Incubated at Room temperature, overnight in the dark and then read using Envision (Perkin Elmer) with fluorescence intensity at 485 nm excitation and 535 nm emission wavelengths.

Potency, active:
C[C@@H]1CN(C)C(=O)c2cc(NC(=O)Nc3ccccc3)ccc2O[C@@H](C)CCCCO[C@@H]1CN(C)S(=O)(=O)c1ccc(F)cc1 3570 nM, COc1ccc(COC[C@H](C)N2C[C@@H](C)[C@H](CN(C)Cc3ccc(OC)cc3)OCCCC[C@H](C)Oc3ccc(NC(=O)Nc4ccccc4)cc3C2=O)cc1 798 nM, C[C@@H]1CN([C@@H](C)CO)C(=O)c2cc(NC(=O)Nc3ccccc3)ccc2O[C@@H](C)CCCCO[C@H]1CN(C)C(=O)OC(C)(C)C 2250 nM, C[C@@H]1CN(CCO)C(=O)c2cc(NC(=O)Nc3ccccc3)ccc2O[C@@H](C)CCCCO[C@H]1CN(C)S(=O)(=O)c1ccc(F)cc1 2520 nM, C[C@@H]1CN([C@@H](C)CO)C(=O)c2cc(NC(=O)Nc3ccccc3)ccc2O[C@@H](C)C/C=C/CO[C@H]1CN(C)S(=O)(=O)c1ccc(F)cc1 565 nM, C[C@@H]1CN([C@@H](C)CO)C(=O)c2cc(Nc3nc4ccccc4o3)ccc2O[C@@H](C)CCCCO[C@H]1CN(C)S(=O)(=O)c1ccc(F)cc1 2000 nM, C[C@@H]1CN([C@@H](C)CO)C(=O)c2cc(NC(=O)Nc3ccccc3)ccc2O[C@@H](C)CCCCO[C@H]1CN(C)Cc1ccc(C(F)(F)F)cc1 1590 nM, COCOC[C@H](C)N1C[C@@H](C)[C@H](CN(C)S(=O)(=O)c2ccc(F)cc2)OCCCC[C@H](C)Oc2ccc(NC(=O)Nc3ccccc3)cc2C1=O 28.3 nM, C[C@@H]1CN([C@@H](C)COC(=O)C(C)(C)C)C(=O)c2cc(NC(=O)Nc3ccccc3)ccc2O[C@@H](C)CCCCO[C@H]1CN(C)S(=O)(=O)c1ccc(F)cc1 50.4 nM, C[C@@H]1CN([C@@H](C)COC(=O)c2ccccc2)C(=O)c2cc(NC(=O)Nc3ccccc3)ccc2O[C@@H](C)CCCCO[C@H]1CN(C)C(=O)OC(C)(C)C 798 nM, COCCOCOC[C@H](C)N1C[C@@H](C)[C@H](CN(C)S(=O)(=O)c2ccc(F)cc2)OCCCC[C@H](C)Oc2ccc(NC(=O)Nc3ccccc3)cc2C1=O 35.7 nM, C[C@@H]1CN([C@@H](C)CO)C(=O)c2cc(N)ccc2O[C@@H](C)CCCCO[C@H]1CN(C)S(=O)(=O)c1ccc(F)cc1 711 nM, C[C@@H]1CCCCO[C@H](CN(C)C(=O)Nc2ccc(F)cc2)[C@H](C)CN([C@@H](C)CO)C(=O)c2cc(NS(=O)(=O)c3ccccc3)ccc2O1 504 nM, C[C@@H]1CN([C@@H](C)CO)C(=O)c2cc(NC(=O)Nc3ccccc3)ccc2O[C@@H](C)CCCCO[C@H]1CN(C)S(=O)(=O)c1cccc(F)c1 50.4 nM, Cc1noc(C)c1NC(=O)Nc1ccc2c(c1)C(=O)N(C(C)C)C[C@@H](C)[C@H](CN(C)S(=O)(=O)c1ccc(F)cc1)OCCCC[C@H](C)O2 179 nM and 2.52 µM, C[C@@H]1CN([C@@H](C)CO)C(=O)c2cc(NC(=O)Nc3ccccc3)ccc2O[C@@H](C)CCCCO[C@H]1CN(C)S(=O)(=O)c1ccc(C(F)(F)F)cc1 1130 nM, C[C@@H]1CN([C@H](C)CO[Si](C)(C)C(C)(C)C)C(=O)c2cc(NC(=O)Nc3ccccc3)ccc2O[C@@H](C)CCCCO[C@H]1CN(C)S(=O)(=O)c1ccc(F)cc1 565 nM, COc1ccc(COCCN2C[C@@H](C)[C@H](CN(C)S(=O)(=O)c3ccc(F)cc3)OCCCC[C@H](C)Oc3ccc(NC(=O)Nc4ccccc4)cc3C2=O)cc1 252 nM, C=CCOC(=O)N(C)C[C@H]1OCCCC[C@H](C)Oc2ccc(NC(=O)Nc3ccccc3)cc2C(=O)N([C@@H](C)CO[Si](C)(C)C(C)(C)C)C[C@H]1C 565 nM, C[C@@H]1CN([C@@H](C)CO)C(=O)c2cc(NC(=O)Nc3ccccc3)ccc2O[C@@H](C)CCCCO[C@H]1CN(C)S(=O)(=O)c1cccnc1 4490 nM, C[C@@H]1CN(CCO[Si](C)(C)C(C)(C)C)C(=O)c2cc(NC(=O)Nc3ccccc3)ccc2O[C@@H](C)CCCCO[C@H]1CN(C)S(=O)(=O)c1ccc(F)cc1 225 nM, C[C@@H]1CN([C@@H](C)CO[Si](C)(C)C(C)(C)C)C(=O)c2cc(NC(=O)Nc3ccccc3)ccc2O[C@@H](C)CCCCO[C@H]1CN(C)S(=O)(=O)c1ccc(F)cc1 5 nM, C[C@@H]1CN([C@@H](C)COC(=O)c2ccccc2)C(=O)c2cc(NC(=O)Nc3ccccc3)ccc2O[C@@H](C)CCCCO[C@H]1CN(C)S(=O)(=O)c1ccc(F)cc1 179 nM, C[C@@H]1CCCCO[C@@H](CN(C)Cc2ccc(F)cc2)[C@H](C)CN([C@@H](C)CO)C(=O)c2cc(NC(=O)Nc3ccccc3)ccc2O1 6340 nM, C[C@@H]1CN([C@@H](C)CO)C(=O)c2cc(NC(=O)Nc3ccccc3)ccc2O[C@@H](C)CCCCO[C@H]1CN(C)S(=O)(=O)c1ccccc1F 2000 nM, C=CCOC(=O)N(C)C[C@@H]1OCCCC[C@H](C)Oc2ccc(NC(=O)Nc3ccccc3)cc2C(=O)N([C@H](C)COC(=O)c2ccccc2)C[C@H]1C 896 nM, CC(C)NC(=O)Nc1ccc2c(c1)C(=O)N([C@@H](C)CO)C[C@@H](C)[C@H](CN(C)S(=O)(=O)c1ccc(F)cc1)OCCCC[C@H](C)O2 1790 nM, C=CCOC(=O)N(C)C[C@@H]1OCCCC[C@H](C)Oc2ccc(NC(=O)Nc3ccccc3)cc2C(=O)N([C@@H](C)CO)C[C@H]1C 1260 nM, CC(C)N1C[C@@H](C)[C@H](CN(C)S(=O)(=O)c2ccc(F)cc2)OCCCC[C@H](C)Oc2ccc(NC(=O)Nc3ccccc3)cc2C1=O 56.5 nM, C[C@@H]1CN([C@@H](C)COC(C)(C)C)C(=O)c2cc(NC(=O)Nc3ccccc3)ccc2O[C@@H](C)CCCCO[C@H]1CN(C)S(=O)(=O)c1ccc(F)cc1 3.6 nM, Cc1noc(C)c1NC(=O)Nc1ccc2c(c1)C(=O)N([C@@H](C)CO)C[C@@H](C)[C@H](CN(C)S(=O)(=O)c1ccc(F)cc1)OCCCC[C@H](C)O2 634 nM, C[C@@H]1CN([C@@H](C)CO)C(=O)c2cc(NC(=O)Nc3ccccc3)ccc2O[C@@H](C)C/C=C\CO[C@H]1CN(C)S(=O)(=O)c1ccc(F)cc1 1260 nM, C[C@@H]1CN([C@@H](C)CN=[N+]=[N-])C(=O)c2cc(NC(=O)Nc3ccccc3)ccc2O[C@@H](C)CCCCO[C@H]1CN(C)S(=O)(=O)c1ccc(F)cc1 56.5 nM
